Measured values as given in the OligoGym collection.

Target: IPO9
Assay: pooled miR-30 sensor sort-seq; sequence = guide strand
Settings: shRNA
Further: reference of the scale not given here.

Sequence | sensor-assay potency score (higher = more potent)
TTGTCATCTGCATTGATGCCAT | -0.517
TTCTAGCTGAGTGTGCACCAGA | -0.519
TTATCGATTCTCTCAACCCATT | -1.16
TTACAGAGTGCCACAGAGCTGA | -0.313
TTTGCTTATCGATTCTCTCAAC | -1.05
TTTGTATTTCGTACTACTGTTG | -0.688
TTGCTTTCCATGCTTGCTGTGA | -0.476
TAATCTGTTCTTCAGCAGCCGC | -1.2
TATTGTTTCAAGATGACTGATG | -0.429
TTTTTGGCTGACTTAGAGCGGG | -0.902
TTGTATTTCGTACTACTGTTGT | -0.494

Target: IQCF1
Assay: as above
Settings: shRNA

Sequence | sensor-assay potency score (higher = more potent)
TTGAGCACCTGGCAATAGCGTC | -1.02
ATCTTTGTCAGAGAGCTTCTTT | 0.163
TTCTTCAGAATCTTGGACAGTA | 0.482
TTGATCTTGGTGGCTACCGTAT | -0.916
TTTGAGGGTTCCTTCGTCTTTT | -0.864
TTGTCCACTGTCTGTGTCTCAA | -0.831
TACCGTATCTTTGTCAGAGAGC | -0.874
TTGGCTGTGACTCTGTACTGGC | -0.0836
TAGCCTCTGCCTTTGACTCTGC | -0.296
TGGAGTTTTAGCCTCTGCCTTT | -0.954
TTTCTCATTGGCATTGTCCACT | -0.377
ATACACTCTGTCACAATGCAAG | -1.11

Target: IQCJ
Assay: as above
Settings: shRNA

Sequence | sensor-assay potency score (higher = more potent)
TTGAGAGTATGTATGAACCCAG | 0.0169
TAGAGGATTCTGCAATCTTTTC | -1.5
TCGGAGAAGGTGTTCATGCTGA | -0.401
TTCCATCATTAACTTGTTCTAG | -0.41
TCCATCATTAACTTGTTCTAGA | -0.697
TCTCTGAGGAGACAGAGGGTGG | -1.51
ATATTTTCCATCATTAACTTGT | 0.105
TAGAGAAGAATCACCTTCCTTC | 0.583
TCGCTGAATGATTTTCACCTTT | -0.759
TTTTCCATCATTAACTTGTTCT | -0.253
TTCTCTGAGGAGACAGAGGGTG | -0.857

Target: IREB2
Assay: as above
Settings: shRNA

Sequence | sensor-assay potency score (higher = more potent)
TTCGAAACAATTTCACAGCTTT | 1.18
TCAACTGTAAGATCTGTCGGAC | 0.203
TTTTCTTCAAAAACCACTCTTG | -0.106
TAGTATAACATGTTCTTCCTCT | 0.5
TTATGTGTGAATCTGTGCCGAC | -0.0474
TTTAGATACATCGAAGAACTTC | -0.321
